Measured values taken from PubChem BioAssay (NCATS).
Inconclusive results are not listed. Active and inactive are the calls of the source. The call rests on the fitted dose curve; in most records, active means well fitted inhibition curve with a large enough effect; inconclusive means small, poorly fitted or top-dose-only effect; inactive means no such curve, though single readings can be large or run the other way.

Biological target: Endonuclease 4 (Escherichia coli (strain K12)) (UniProt P0A6C1)
Test: Counterscreen for APE1 Inhibitors: qHTS Validation Assay for Inhibitors of Endonuclease IV (AID 1708)
Conditions: E. coli endonuclease IV, DNA cleavage fluorescence; series mostly up to 57.1 µM
Outline: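 Read-out: fluorescence rise (ex 525/em 598 nm) from incision of a TAMRA/BHQ-2 double-stranded THF abasic-site substrate (50 nM), measured kinetically; third-minus-first read difference gave reaction progress. Enzyme 2 nM.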

Row | Structure (SMILES) | outcome
1 | CC(C)c1cccc(C(C)C)c1O | inactive
2 | CCC1(c2ccc(N)cc2)CCC(=O)NC1=O (configuration not stated) | inactive
3 | O=C(CCCN1CCC2(CC1)C(=O)NCN2c1ccccc1)c1ccc(F)cc1 | inactive
4 | CC(NC(C)(C)C)C(=O)c1cccc(Cl)c1 (configuration not stated) | inactive
5 | CN1C(=O)CCS(=O)(=O)C1c1ccc(Cl)cc1 (configuration not stated) | inactive
6 | CC(C)(C)NCC(O)c1ccccc1Cl (configuration not stated) | inactive
7 | NCCc1ccc(O)cc1 | inactive
8 | C[C@]12CCC(=O)C=C1CC[C@@H]1[C@@H]2CC[C@]2(C)C(=O)CC[C@@H]12 | inactive
9 | O=C(O)CCCc1ccc(N(CCCl)CCCl)cc1 | inactive
10 | O=P1(N(CCCl)CCCl)NCCCO1 (configuration not stated) | inactive
11 | CC(C)N(CCC(C(N)=O)(c1ccccc1)c1ccccn1)C(C)C (configuration not stated) | inactive
12 | CC[N+](CC)(CC)CCOc1cccc(OCC[N+](CC)(CC)CC)c1OCC[N+](CC)(CC)CC | inactive
